Measured values from article PMC5540273 (PLoS ONE, 2017).
Like-named read-outs stand apart in the source and are kept apart here.

Tests used:
SRPK3 = conditions: concentration: 1 μM, replicates: in singlicate; n = 1
STK16 = conditions: concentration: 1 μM, replicates: in singlicate; n = 1
STK33 = conditions: concentration: 1 μM, replicates: in singlicate; n = 1
STK35 = conditions: concentration: 1 μM, replicates: in singlicate; n = 1
STK36 = conditions: concentration: 1 μM, replicates: in singlicate; n = 1
STK39 = conditions: concentration: 1 μM, replicates: in singlicate; n = 1
SYK = conditions: concentration: 1 μM, replicates: in singlicate; n = 1
SgK110 = conditions: concentration: 1 μM, replicates: in singlicate; n = 1
TAK1 = test system: T1, TAK1; conditions: concentration: 1 μM, replicates: in singlicate; n = 1
T1 construct: gene MAP3K7

TAOK1 = conditions: concentration: 1 μM, replicates: in singlicate; n = 1
TAOK2 = conditions: concentration: 1 μM, replicates: in singlicate; n = 1
TAOK3 = conditions: concentration: 1 μM, replicates: in singlicate; n = 1
TBK1 = conditions: concentration: 1 μM, replicates: in singlicate; n = 1
TEC = conditions: concentration: 1 μM, replicates: in singlicate; n = 1
TESK1 = conditions: concentration: 1 μM, replicates: in singlicate; n = 1
TGFBR1 = conditions: n = 1
TGFBR2 = conditions: concentration: 1 μM, replicates: in singlicate; n = 1
TIE1 = conditions: concentration: 1 μM, replicates: in singlicate; n = 1
TIE2 = test system: T2, TIE2; conditions: concentration: 1 μM, replicates: in singlicate; n = 1
T2 construct: gene TEK

TLK1 = conditions: concentration: 1 μM, replicates: in singlicate; n = 1
[1] = concentration: 1 μM, replicates: in singlicate
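Further: KINOMEscan kinase panel screen.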

NS(=O)(=O)c1cccc(-c2ccc3ncc(N4CCOCC4)nc3c2)c1 [GSK1535721]
%Inh (SRPK3): 0%
%Inh (STK16): 16%
%Inh (STK33): 0%
%Inh (STK35): 0%
%Inh (STK36): 5%
%Inh (STK39): 1%
%Inh (SYK): 0%
%Inh (SgK110): 1%
%Inh (TAK1): 16%
%Inh (TAOK1): 14%
%Inh (TAOK2): 0%
%Inh (TAOK3): 4%
%Inh (TBK1): 17%
%Inh (TEC): 18%
%Inh (TESK1): 0%
%Inh (TGFBR1; [1]): 6%
%Inh (TGFBR2): 0%
%Inh (TIE1): 0%
%Inh (TIE2): 0%
%Inh (TLK1): 9%

O=C1NC(=O)C(N2CCc3ccccc32)=C1c1cccc(Cl)c1 [SB-408010]
%Inh (SRPK3): 31%
%Inh (STK16): 26%
%Inh (STK33): 0%
%Inh (STK35): 19%
%Inh (STK36): 16%
%Inh (STK39): 54%
%Inh (SYK): 0%
%Inh (SgK110): 1%
%Inh (TAK1): 21%
%Inh (TAOK1): 0%
%Inh (TAOK2): 0%
%Inh (TAOK3): 0%
%Inh (TBK1): 0%
%Inh (TEC): 0%
%Inh (TESK1): 30%
%Inh (TGFBR1; [1]): 0%
%Inh (TGFBR2): 1%
%Inh (TIE1): 0%
%Inh (TIE2): 12%
%Inh (TLK1): 10%

Cl.Oc1cccc(Nc2ccnc3cc(-c4ccncc4)ccc23)c1 [GW494601]
%Inh (SRPK3): 0%
%Inh (STK16): 26%
%Inh (STK33): 41%
%Inh (STK35): 0%
%Inh (STK36): 0%
%Inh (STK39): 1%
%Inh (SYK): 82%
%Inh (SgK110): 0%
%Inh (TAK1): 41%
%Inh (TAOK1): 0%
%Inh (TAOK2): 0%
%Inh (TAOK3): 0%
%Inh (TBK1): 9%
%Inh (TEC): 1%
%Inh (TESK1): 16%
%Inh (TGFBR1; [1]): 76%
%Inh (TGFBR2): 99.5%
%Inh (TIE1): 50%
%Inh (TIE2): 48%
%Inh (TLK1): 0%

COc1ccc(CNC(=O)NC2CCN(c3ccnc(Nc4ccc(OC)cc4)n3)C2)cc1 (stereo not shown) [GSK1379727]
%Inh (SRPK3): 0%
%Inh (STK16): 16%
%Inh (STK33): 0%
%Inh (STK35): 0%
%Inh (STK36): 0%
%Inh (STK39): 5%
%Inh (SYK): 22%
%Inh (SgK110): 7%
%Inh (TAK1): 0%
%Inh (TAOK1): 0%
%Inh (TAOK2): 7%
%Inh (TAOK3): 0%
%Inh (TBK1): 0%
%Inh (TEC): 0%
%Inh (TESK1): 16%
%Inh (TGFBR1; [1]): 38%
%Inh (TGFBR2): 0%
%Inh (TIE1): 17%
%Inh (TIE2): 0%
%Inh (TLK1): 0%

Cc1nnc(-c2ccc3occ(-c4ccc(C(C)O)cc4)c3c2)o1 (stereo not shown)
%Inh (SRPK3): 0%
%Inh (STK16): 12%
%Inh (STK33): 0%
%Inh (STK35): 32%
%Inh (STK36): 19%
%Inh (STK39): 0%
%Inh (SYK): 14%
%Inh (SgK110): 25%
%Inh (TAK1): 25%
%Inh (TAOK1): 0%
%Inh (TAOK2): 8%
%Inh (TAOK3): 0%
%Inh (TBK1): 30%
%Inh (TEC): 0%
%Inh (TESK1): 3%
%Inh (TGFBR1; [1]): 3%
%Inh (TGFBR2): 69%
%Inh (TIE1): 18%
%Inh (TIE2): 16%
%Inh (TLK1): 0%

Cn1ccc2ncnc(Oc3ccc(NC(=O)Nc4ccncc4)c(Cl)c3)c21
%Inh (SRPK3): 0%
%Inh (STK16): 10%
%Inh (STK33): 0%
%Inh (STK35): 0%
%Inh (STK36): 5%
%Inh (STK39): 100%
%Inh (SYK): 3%
%Inh (SgK110): 30%
%Inh (TAK1): 0%
%Inh (TAOK1): 0%
%Inh (TAOK2): 0%
%Inh (TAOK3): 0%
%Inh (TBK1): 22%
%Inh (TEC): 0%
%Inh (TESK1): 0%
%Inh (TGFBR1; [1]): 10%
%Inh (TGFBR2): 0%
%Inh (TIE1): 0%
%Inh (TIE2): 5%
%Inh (TLK1): 0%

Cc1cccc(Cn2ccn3c(=O)cc(N4CCOCC4)nc23)c1 [GSK2297542]
%Inh (SRPK3): 0%
%Inh (STK16): 61%
%Inh (STK33): 0%
%Inh (STK35): 0%
%Inh (STK36): 0%
%Inh (STK39): 0%
%Inh (SYK): 22%
%Inh (SgK110): 0%
%Inh (TAK1): 13%
%Inh (TAOK1): 0%
%Inh (TAOK2): 5%
%Inh (TAOK3): 0%
%Inh (TBK1): 10%
%Inh (TEC): 11%
%Inh (TESK1): 39%
%Inh (TGFBR1; [1]): 3%
%Inh (TGFBR2): 0%
%Inh (TIE1): 0%
%Inh (TIE2): 0%
%Inh (TLK1): 16%

COc1ccc(Nc2ncc(C#N)c(Nc3ccccc3C(N)=O)n2)cc1N1CCN(C)CC1.Cl [GSK1558669]
%Inh (SRPK3): 100%
%Inh (STK16): 98.3%
%Inh (STK33): 99.2%
%Inh (STK35): 99.3%
%Inh (STK36): 99.5%
%Inh (STK39): 100%
%Inh (SYK): 98.6%
%Inh (SgK110): 66%
%Inh (TAK1): 100%
%Inh (TAOK1): 86%
%Inh (TAOK2): 51%
%Inh (TAOK3): 91.3%
%Inh (TBK1): 99.5%
%Inh (TEC): 93.5%
%Inh (TESK1): 67%
%Inh (TGFBR1; [1]): 46%
%Inh (TGFBR2): 27%
%Inh (TIE1): 98.5%
%Inh (TIE2): 97.2%
%Inh (TLK1): 96.2%

Nc1nccc(-c2c(-c3ccc(F)cc3)ncn2C2CCN(CC(F)(F)F)CC2)n1 [SB-236560]
%Inh (SRPK3): 6%
%Inh (STK16): 0%
%Inh (STK33): 0%
%Inh (STK35): 0%
%Inh (STK36): 26%
%Inh (STK39): 0%
%Inh (SYK): 0%
%Inh (SgK110): 0%
%Inh (TAK1): 21%
%Inh (TAOK1): 0%
%Inh (TAOK2): 0%
%Inh (TAOK3): 0%
%Inh (TBK1): 0%
%Inh (TEC): 8%
%Inh (TESK1): 0%
%Inh (TGFBR1; [1]): 32%
%Inh (TGFBR2): 6%
%Inh (TIE1): 25%
%Inh (TIE2): 0%
%Inh (TLK1): 11%

CNc1ncnc2[nH]ncc12 [SKF-18355]
%Inh (SRPK3): 10%
%Inh (STK16): 0%
%Inh (STK33): 0%
%Inh (STK35): 0%
%Inh (STK36): 0%
%Inh (STK39): 9%
%Inh (SYK): 22%
%Inh (SgK110): 0%
%Inh (TAK1): 0%
%Inh (TAOK1): 0%
%Inh (TAOK2): 24%
%Inh (TAOK3): 0%
%Inh (TBK1): 30%
%Inh (TEC): 0%
%Inh (TESK1): 10%
%Inh (TGFBR1; [1]): 47%
%Inh (TGFBR2): 0%
%Inh (TIE1): 0%
%Inh (TIE2): 2%
%Inh (TLK1): 0%

CN(C(=O)c1ccc(-c2cc(-c3c[nH]nc3-c3ccccn3)ccn2)cc1)C1CCOCC1 [GW810083]
%Inh (SRPK3): 11%
%Inh (STK16): 0%
%Inh (STK33): 0%
%Inh (STK35): 0%
%Inh (STK36): 0%
%Inh (STK39): 17%
%Inh (SYK): 0%
%Inh (SgK110): 0%
%Inh (TAK1): 24%
%Inh (TAOK1): 0%
%Inh (TAOK2): 0%
%Inh (TAOK3): 0%
%Inh (TBK1): 0%
%Inh (TEC): 0%
%Inh (TESK1): 1%
%Inh (TGFBR1; 1 µM): 77%
%Inh (TGFBR2): 21%
%Inh (TIE1): 0%
%Inh (TIE2): 1%
%Inh (TLK1): 0%
